Molecules are shown by their SMILES. About 83,000 compounds went through this panel and 20% of them were active in at least one assay; those are over-represented in the sample as a whole.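 Each cell line was grown in a 96-well plate and treated with one concentration of compound for 48 hours. Values below 10 were considered active.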 Values without a mark were called inactive. Activity calls are given as the source filed them.

The assay has as its system HL-60(TB) leukemia. Briefly: NCI-60 one-dose screen, 48 h (100 = growth as untreated, 0 = no growth, -100 = all killed). Conditions: 10 µM unless noted.
Take `C=C1CCC2C3(C)COC(c4ccccc4F)OC3CCC2(C)C1C/C=C1/C(=O)OCC1O` (stereo not given): the growth is -0.649% (active).
The value for `Cc1ccc(NCC(=O)Nn2c(COc3ccccc3)nc3ccccc3c2=O)cc1` was 93.9%.
The value for `O=c1[nH]c2ccccc2cc1CSc1ccc(Nc2nccc(-c3ccc4ccccc4c3)n2)cc1` was 92.5%; that for `C=C1CCC2C3(C)COC(c4c(F)cccc4F)OC3CCC2(C)C1C/C=C1/C(=O)OCC1O` (stereo not given) was 6.75% (active); that for `Cc1cc(C)nc(NS(=O)(=O)c2ccc(N/C(N)=N/c3nccc(-c4ccccc4)n3)cc2)n1` was -25.8% (active).
The value for `O=C(CSc1nnc(-c2c[nH]c3ccccc23)n1-c1ccccc1)Nc1ccc(C(=O)/C=C/c2ccccc2Cl)cc1` was 78%; that for `CN1CCN(Cc2ccc(NC(=O)c3cncc(C#Cc4cnc5ccc(N[C@H]6CCOC6)nn45)c3)cc2C(F)(F)F)CC1` was -54.4% (active).
With `COc1ccc(NC(=O)Nc2nc3ccc([N+](=O)[O-])cc3s2)cc1`, the growth was 2.05% (active).
The result for `CCOC(=O)C1=C(N)N(c2ccccc2)C2=C(C(=O)CC(C)(C)C2)C1c1ccc(N2CCOCC2)cc1` (stereo not given) reads 101%.
The value for `CN1CCc2c(sc3ncnc(N/N=C/c4ccc5ccccc5c4)c23)C1` was -14.6% (active); that for `Oc1ccc(/C=C2\CCCc3cc4ccc(O)cc4[o+]c32)c(O)c1` was 33.4%; that for `Cn1cc(-c2nc(N)nnc2-c2c[nH]c3ccc(F)cc23)c2cccnc21` was 37.2%.
The result for `COc1ccc([C@H]2C(C(=O)c3ccc(Cl)cc3)C3(N[C@@H]2c2ccccc2)C(=O)Nc2ccc(Cl)cc23)cc1` (stereo not given in full) reads 11.5%.
Regarding `COc1ccc(/C(C)=N/N=C2C(=O)N(C)c3ccc(Br)cc32)cc1S(N)(=O)=O`, the growth was 99%.
The value for `O=C1NC(=NC23CC4CC(CC(C4)C2)C3)N/C1=C\c1ccc2ncccc2n1` was -19.1% (active); that for `Cc1ccc(S(=O)(=O)Nc2ccc(-c3ccc4c(c3)NC(=O)/C4=C\c3ccc[nH]3)cc2)cc1` was 39.3%; that for `Cc1[nH]nc2ccc3nc(-c4cnn(CCO)c4)c4c(c3c12)CCCC4` was 36.9%.
For the compound `Cc1ccc(/C=C/C(=O)c2ccc(NC(=O)CSc3nnc(-c4c[nH]c5ccccc45)n3-c3ccccc3)cc2)c(C)c1`, the growth was 79.6%.
The value for `CN(C)CCn1c2ccccc2c2nc3ccc([N+](=O)[O-])cc3nc21` was 5.67% (active); that for `COc1ccc(-c2ccnc(SCc3cc4cc(Cl)ccc4[nH]c3=O)n2)cc1` was 120%; that for `CSc1ccc(C(=O)Nc2ccc3nn(/C(C#N)=C/c4ccccn4)nc3c2)cc1` was -21.9% (active).
The value for `COc1ccc(NC(=O)[C@H](CO)NC(=O)OC(C)(C)C)cc1C(=O)Nc1cccc(C2CC(=O)c3c(cc(OC)c(OC)c3OC)O2)c1` (stereo not given in full) was 58.1%; that for `CCOC(=O)/C=C/c1cccc2c1C(=O)NC(C)(c1cc3cc(Br)ccc3oc1=O)N2` (stereo not given) was 27.3%; that for `COc1ccccc1-n1cc(C#N)c(N)c1C(=O)c1ccc(Cl)cc1Cl` was 1.26% (active).
The result for `Oc1cncc(-c2ccc3ncnc(N4CCc5cc(F)c(Cl)cc54)c3c2)c1` reads 84.7%; that for `CCOC(=O)c1ccc(NC(=S)NC(=O)c2cccc(NC(=O)c3ccc(C)cc3)c2)cc1`, 102%; that for `COc1ccccc1Nc1nnc(-c2c[nH]c3ccccc23)o1`, 2.38% (active).
Regarding `CC(C)C1=C[C@@]23CC[C@@H]4[C@](C)(CCC[C@]4(C)C(=O)NCc4ccccc4)[C@H]2C[C@@H]1[C@H]1C(=O)OC(=O)[C@H]13`, the growth was 3.62% (active).
For the compound `COc1ccc(-c2cc(C(=O)N=Nc3c(O)[nH]c4ccc(Br)cc34)c3ccccc3n2)cc1`, the growth was 21.1%.
The result for `CCCCCCCCc1ccc(C(=O)Nc2ccc(C)cc2C(=O)O)cc1` reads 92.2%; that for `Cn1cc(-c2nc(N)nnc2-c2c[nH]c3ccc(F)cc23)c2cc(Br)cnc21`, -34% (active); that for `O=C(c1ccc(O)cc1)C1[C@H](c2ccc(Br)cc2)[C@@H](c2ccccc2)NC12C(=O)Nc1ccc(Br)cc12` (stereo not given in full), 12.5%.
The result for `C[C@H](NC(=O)c1ccc2c(-c3ccc(C(F)(F)F)cc3)cccc2c1)c1ccccn1` reads 23%.
The value for `O=C(CSc1nnc(-c2c[nH]c3ccccc23)n1-c1ccccc1)Nc1ccc(C(=O)/C=C/c2ccc(Br)cc2)cc1` was 83.2%; that for `COc1ccc2[nH]c(=O)c(CSc3nccc(-c4ccc(Cl)cc4)n3)cc2c1` was 29.3%.
With `COC1=C[C@]23CCC(=O)N2CCc2cc4c(cc2[C@@H]3[C@@H]1OC(=O)CCCC(C)C)OCO4`, the growth was 7.81% (active).
The result for `Cc1cn(-c2cc(NC(=O)c3ccc(C)c(-n4cc(-c5cnc6cccnn56)nn4)c3)cc(C(F)(F)F)c2)cn1` reads 24.9%; that for `COc1cc2c(c(OC)c1OC)C(=O)CC(c1cccc(NC(=O)c3cccc(NC(=O)[C@H](C)NC(=O)OC(C)(C)C)c3)c1)O2` (stereo not given in full), 71.2%.
The value for `CS(=O)(=O)Nc1ccc(-c2ccc3c(c2)ncn3-c2ccc(NC(=O)Nc3ccc(Br)cc3)cc2)cc1` was -42% (active); that for `Cc1ccc([C@H]2C(C(=O)c3ccc(Cl)cc3)C3(N[C@@H]2c2ccccc2)C(=O)Nc2ccccc23)cc1` (stereo not given in full) was -22.2% (active).

(Values after PubChem BioAssay (NCI).)
